Laboratory results as given in the OligoGym collection.

Biological target: CTSH
Test: pooled miR-30 sensor sort-seq; sequence = guide strand
Settings: shRNA
Note: reference of the scale not given here.

In order of rising sensor-assay potency score (higher = more potent):
1. TTACGGTGCTTAGACATCCATG  -1.04
2. TCGTCATAGATTGTGATGTTGG  -0.963
3. TTCTATACATCATGAAGTCCTG  -0.782
4. TTATCTGGAGTTTTATGGCAGG  -0.729
5. TTCAGCAAAGCTCATGTCTGAA  -0.714
6. TTTATCTGGAGTTTTATGGCAG  -0.245
7. TGTGATGTTGGCTACATCCTTG  -0.0306
8. AAGGACAGCATCTTTCCGGTTG  0.018
9. TTGTTGTACAGGATATACTCGA  0.136
10. TTCAGTGCCATTTTAAATGTGT  0.219
11. TTTTATGGCAGGAAGTACTGGA  0.401

Biological target: CUZD1
Test: as above
Settings: shRNA

In order of falling sensor-assay potency score (higher = more potent):
1. TTGAAGTTTAGTTTTATCTTGT  0.539
2. TTGTATTACATCATCTTCTGTT  0.486
3. TTTAGTTGCAAGTTATTCCCAT  0.389
4. AAATACAGGAACATAGTCGTTT  0.0357
5. TTGATTAGGTCGTAGGTTGGAG  0.0207
6. TATATGAAGAAATGTCTCGTTT  -0.417
7. TTACACTGCAGATACACAGAGC  -0.444
8. TATCTTGTAATCTTTCTCCACT  -0.514
9. TTTGTATTACATCATCTTCTGT  -0.716
10. TTTGCTTATAATAACTCTCATC  -0.82
11. TTTGACTTTGTATTACATCATC  -1.5
12. TTCTGATTGTACCACATCCATT  -1.82

Biological target: CWF19L2
Test: as above
Settings: shRNA

In order of rising sensor-assay potency score (higher = more potent):
1. TAATCCACCATCTTCTACCACT  -1.06
2. TTGCAGTATCTGTTGTAGCATA  -0.923
3. TTAGATTCTCTTCTACACGTTT  -0.587
4. TTAGTAATCGATGACACACTAC  -0.494
5. TGTTGTAGCATATCTATCCCTT  -0.316
6. TTTACTAAGTCTGATTCTCTAC  -0.315
7. TTAGCCAGCTTAATCCACCATC  0.0576
8. TAATCTTTCTTCACTGTTCTTG  0.0595
9. TTCTACTTTGTTTCTCAGCTTG  0.279
10. TTGTTTCTCAGCTTGTTCCTTC  0.329
11. TAAATTAACTGAACAATTCGGA  0.661
12. TTTCTTGACAATTTTGTGCTTT  0.803

Biological target: CXCL1
Test: as above
Settings: shRNA

In order of falling sensor-assay potency score (higher = more potent):
1. ATGATTTTCTTAACTATGGGGG  -0.365
2. TTCCGCCCATTCTTGAGTGTGG  -0.98
3. TTCACGTTCACACTTTGGATGT  -1.04
4. TTCGATGATTTTCTTAACTATG  -1.26
5. TGAGGCAAGCTTTCCGCCCATT  -1.55
